Compounds without any hit were thinned out: in the full panel of roughly 83,000, 20% have a hit.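 48-hour exposure, single concentration, 96-well plates; percent growth endpoint where 0 means no net growth. Active: below 10.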 Calls of active or inactive are those of the source.

For the first assay, the system named is HCT-15 colon. Kind of assay: NCI-60 one-dose screen, 48 h (100 = growth as untreated, 0 = no growth, -100 = all killed). The settings on record: 10 µM unless noted.
On to `CCCCCOc1ccc(/C=N/Nc2cc(C)nc3ccc(Br)cc23)cc1`, for which the growth was -91.4% (active). The same measure, in the same setting: under `COc1ccc(OC)c(/C=C/[C@H]2O[C@@H](C)[C@H](O)[C@@H]2O)c1` stands 103% (inactive); under `COc1ccc(C(=O)c2cc(C)c(OC)c(C)c2)c(OC)c1O`, 8.64% (active); under `C=C1C(=O)O[C@H]2[C@H]1CC/C(CNC(=O)/C=C/c1ccc(Br)cc1)=C\CC[C@@]1(C)O[C@@H]21`, -64.2% (active). Regarding `O=C(c1ccccc1)N1N=C(c2ccc(-n3ccc(C(F)(F)F)n3)cc2)CC1c1ccc[nH]1` (stereo not drawn), the growth is 70.6% (inactive). As for `CS(=O)(=O)Nc1cc(-c2ccc3ncnc(Nc4ccc5[nH]ncc5c4)c3c2)cnc1Cl`, the growth is 79.4% (inactive). Same read-out and setting: under `Nc1ncc(C#Cc2cncc(NC(=O)c3cccc(C(F)(F)F)c3)c2)c2cccnc12` stands 56.6% (inactive). On the same count and under the same terms, under `CCOC(=O)Oc1c(OC)cc(C(=O)O[C@@H]2C[C@@H]3CN4CCc5c([nH]c6cc(OC)ccc56)[C@H]4C[C@@H]3[C@H](C(=O)OC)[C@H]2OC)cc1OC` stands 44.1% (inactive). The same measure, in the same setting: the result for `O=C1Nc2ccccc2/C1=C\c1cccc(/C=C2/C(=O)Nc3ccccc32)n1` reads -81.3% (active). For `NC(=O)CN1CCN(c2ccccc2Cl)CC1`, the growth is 107% (inactive). Same read-out and setting: the result for `CSc1nnc2c(=O)n(C)c(=O)n(C)c2n1` reads 100% (inactive). For `NC(=O)c1cccc(-c2ccccc2N2CCCCC2)c1`, the growth was 101% (inactive). Same read-out and setting: under `COc1cnccc1-c1nc2ccc3[nH]ncc3c2c2c1CCCC2` stands 46.1% (inactive); under `c1ccc(-c2nnc(Nc3ccc4c(c3)OCCO4)o2)c(NCc2ccncc2)c1`, 6.86% (active). As to `CNC(=O)Nc1ccc(-c2nc(N3CCOCC3)nc3c2cnn3C2CCOCC2)cc1`, the growth is 8.73% (active).

As for `O=C(N/N=C/c1ccc(O)c(O)c1)c1sc2ccccc2c1Cl`, the growth was 33.9% (inactive). As to `COc1cc(C2CC(c3cccc(Nc4ccncc4)c3)=NN2c2ccccc2)cc(OC)c1OC` (stereo not drawn), the growth is 28.2% (inactive). For the compound `Nc1ccccc1NC(=O)c1ccc(CN2CCC/C(=C\c3cccc(Cl)c3)C2=O)cc1`, the growth was 15.4% (inactive).

Turning to `C[C@H]1[C@H](C)CC[C@]2(CO)CC[C@]3(C)C(=CC[C@@H]4[C@@]5(C)CCCNC(C)(C)[C@@H]5CC[C@]43C)[C@H]12`, the growth is 6.84% (active). `O=c1[nH]nc(-c2ccc(Br)cc2)cc1Cc1ccc(O)cc1`: the growth was 105% (inactive).

As for `CC1(C)CC[C@]2(C(=O)NCC#CCN3CCOCC3)CC[C@]3(C)C(=CC[C@@H]4[C@@]5(C)Cc6c([nH]c7ccccc67)C(C)(C)[C@@H]5CC[C@]43C)[C@@H]2C1`, the growth was 93.5% (inactive). The same measure, in the same setting: under `COc1ccc(C(=O)/C=C/c2cn(Cc3ccc(Cl)cc3)c3ccccc23)cc1` stands 39.7% (inactive).

Regarding `COC(=O)CCCCCCCCC1(C)C=CC(C(C)O)=CC1` (stereo not drawn), the growth is 105% (inactive). Take `COc1ccc(-c2nn(Cc3ccccc3)c3c2-c2oncc2CC3)cc1OC`: the growth was 93.4% (inactive). On to `COc1ccc(CNC(=O)COc2ccc(/C=N/Nc3nc4ccccc4s3)cc2)cc1`, for which the growth was 31% (inactive).

The next assay relates to HT29 colon. The description is as above. Conditions: 10 µM unless noted.
For the compound `COc1ccc(NC(=O)c2sc3nc(C)c(C(O)c4ccc(OC)cc4)cc3c2N)cc1` (stereo not drawn), the growth was 4.97% (active). For `N#Cc1c(NC(=O)c2cccc(Br)c2)sc2c1CCCC2`, the growth is 59.5% (inactive). Still for that read-out and setting: the result for `Clc1ccc(C2CC(c3cccc(Nc4ccncc4)c3)=NN2c2ccccc2)cc1` (stereo not drawn) reads -9.64% (active); that for `O=C(OCc1nc2nc(Cl)nc(N3CCOCC3)c2[nH]1)n1ccnc1`, -55.2% (active); that for `CC(=O)O[C@]1(C(C)=O)CC[C@H]2[C@@H]3C=C(Cl)C4=CC(=O)CC[C@]4(C)[C@H]3CC[C@@]21C`, 101% (inactive). As for `CC(=O)c1c[nH]c2ccc(-c3ccnc(Nc4ccc(NC(=O)C5CCCC5)c(CN5CCOCC5)c4)n3)cc12`, the growth is 6.97% (active). Still for that read-out and setting: the result for `O=C(N/N=C/c1cccnc1)c1ccccc1Nc1cccc(C(F)(F)F)c1` reads 91.7% (inactive); that for `CN1CCN(CCCOc2ccc3ncnc(Nc4ccc(Oc5cccc(C(F)(F)F)c5)c(Cl)c4)c3c2)CC1`, -26.9% (active). Same read-out and setting: under `CN(C)Cc1c(-c2ccccc2)[nH]c2ccccc12` stands 89.1% (inactive); under `O=C(OC(OC(=O)c1cc(Cl)cc(Cl)c1)c1cccc2ccccc12)c1ccccc1` (stereo not drawn), 86.7% (inactive); under `CCC(C)C(N)C(=O)NNc1n[nH]c(=S)n1N` (stereo not drawn), 107% (inactive). `CC[C@H](C)[C@@H]1NC(=O)[C@H](Cc2ccc(O)cc2)N(C)C(=O)[C@H](Cc2ccccc2)NC(=O)CN(C)C(=O)[C@@H]2CCCN2C(=O)[C@@H](Cc2ccccc2)N(C)C(=O)[C@H](CC(C)C)NC1=O`: the growth was 4.78% (active). The same measure, in the same setting: under `C#CC(=O)Nc1cccc(Nc2nc3c(c(NCc4ccccc4)n2)CCCC3)c1` stands -29.1% (active); under `CCCCCOc1ccc(/C=N/Nc2cc(C)nc3ccc(Br)cc23)cc1`, 4.52% (active). Consider `COc1ccc(OC)c(/C=C/[C@H]2O[C@@H](C)[C@H](O)[C@@H]2O)c1`, for which the growth is 104% (inactive).

As to `COc1ccc(C(=O)c2cc(C)c(OC)c(C)c2)c(OC)c1O`, the growth is 26.6% (inactive). In the case of `C=C1C(=O)O[C@H]2[C@H]1CC/C(CNC(=O)/C=C/c1ccc(Br)cc1)=C\CC[C@@]1(C)O[C@@H]21`, the growth was -74.5% (active). Same read-out and setting: the result for `O=C(c1ccccc1)N1N=C(c2ccc(-n3ccc(C(F)(F)F)n3)cc2)CC1c1ccc[nH]1` (stereo not drawn) reads 87.1% (inactive); that for `CS(=O)(=O)Nc1cc(-c2ccc3ncnc(Nc4ccc5[nH]ncc5c4)c3c2)cnc1Cl`, 80.9% (inactive); that for `Nc1ncc(C#Cc2cncc(NC(=O)c3cccc(C(F)(F)F)c3)c2)c2cccnc12`, 27.4% (inactive).

With `CCOC(=O)Oc1c(OC)cc(C(=O)O[C@@H]2C[C@@H]3CN4CCc5c([nH]c6cc(OC)ccc56)[C@H]4C[C@@H]3[C@H](C(=O)OC)[C@H]2OC)cc1OC`, the growth is 36.7% (inactive). In the case of `O=C1Nc2ccccc2/C1=C\c1cccc(/C=C2/C(=O)Nc3ccccc32)n1`, the growth is 2.35% (active). On the same count and under the same terms, the result for `NC(=O)CN1CCN(c2ccccc2Cl)CC1` reads 101% (inactive); that for `CSc1nnc2c(=O)n(C)c(=O)n(C)c2n1`, 111% (inactive). The same measure, in the same setting: the result for `NC(=O)c1cccc(-c2ccccc2N2CCCCC2)c1` reads 95.2% (inactive).

With `COc1cnccc1-c1nc2ccc3[nH]ncc3c2c2c1CCCC2`, the growth was 51.8% (inactive).

Turning to `c1ccc(-c2nnc(Nc3ccc4c(c3)OCCO4)o2)c(NCc2ccncc2)c1`, the growth is 0.34% (active). `CNC(=O)Nc1ccc(-c2nc(N3CCOCC3)nc3c2cnn3C2CCOCC2)cc1`: the growth is 6.44% (active). Consider `O=C(N/N=C/c1ccc(O)c(O)c1)c1sc2ccccc2c1Cl`, for which the growth is 105% (inactive). The same measure, in the same setting: under `COc1cc(C2CC(c3cccc(Nc4ccncc4)c3)=NN2c2ccccc2)cc(OC)c1OC` (stereo not drawn) stands 1.04% (active); under `Nc1ccccc1NC(=O)c1ccc(CN2CCC/C(=C\c3cccc(Cl)c3)C2=O)cc1`, 1.41% (active). In the case of `C[C@H]1[C@H](C)CC[C@]2(CO)CC[C@]3(C)C(=CC[C@@H]4[C@@]5(C)CCCNC(C)(C)[C@@H]5CC[C@]43C)[C@H]12`, the growth was -75.4% (active). Still for that read-out and setting: under `O=c1[nH]nc(-c2ccc(Br)cc2)cc1Cc1ccc(O)cc1` stands 103% (inactive). The same measure, in the same setting: the result for `CC1(C)CC[C@]2(C(=O)NCC#CCN3CCOCC3)CC[C@]3(C)C(=CC[C@@H]4[C@@]5(C)Cc6c([nH]c7ccccc67)C(C)(C)[C@@H]5CC[C@]43C)[C@@H]2C1` reads 83.5% (inactive); that for `COc1ccc(C(=O)/C=C/c2cn(Cc3ccc(Cl)cc3)c3ccccc23)cc1`, 22.8% (inactive); that for `COC(=O)CCCCCCCCC1(C)C=CC(C(C)O)=CC1` (stereo not drawn), 99.9% (inactive). The same measure, in the same setting: the result for `COc1ccc(-c2nn(Cc3ccccc3)c3c2-c2oncc2CC3)cc1OC` reads 108% (inactive); that for `COc1ccc(CNC(=O)COc2ccc(/C=N/Nc3nc4ccccc4s3)cc2)cc1`, 35.5% (inactive).

(Values after PubChem BioAssay (NCI).)
